# The full list was thinned out, with the strongest signals kept by preference.
# Columns and labels:
# Test in all cases: glycan array binding signal (z-score within array); higher = stronger binding
# Conditions in all cases: glycan notation: IUPAC condensed, linker removed
# GlcA(b1-6)Gal = biological target: GlcA(b1-6)Gal
# In short: (§1)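 From the Consortium for Functional Glycomics database, 3228 arrays were curated, keeping only those whose protein sequence was available. Binding is given as a within-array Z-score averaged across arrays sharing a protein sequence and across linkers. Negative Z-scores can be read as non-binding.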
# [1] = biological target: GlcNAc(a1-3)Gal(b1-4)GlcNAc
# In short: as §1
# [2] = biological target: GlcNAc(a1-4)Gal(b1-4)GlcNAc(b1-3)Gal(b1-4)[Fuc(a1-3)]GlcNAc(b1-3)Gal(b1-4)[Fuc(a1-3)]GlcNAc
# In short: as §1
# [3] = biological target: GlcNAc(b1-2)Gal(b1-3)GalNAc
# In short: as §1
# [4] = biological target: GlcNAc(b1-2)[GlcNAc(b1-6)]Man(a1-6)[GlcNAc(b1-2)Man(a1-3)][GlcNAc(b1-4)]Man(b1-4)GlcNAc(b1-4)GlcNAc
# In short: as §1
# [5] = biological target: Man(a1-2)Man(a1-2)Man(a1-3)Man
# In short: as §1
# [6] = biological target: Man(a1-2)Man(a1-6)[Man(a1-3)]Man(a1-6)[Man(a1-2)Man(a1-2)Man(a1-3)]Man
# In short: as §1
# [7] = biological target: Man(a1-3)[Man(a1-6)]Man(a1-6)[Man(a1-3)]Man
# In short: as §1
# Man(a1-6)Man = biological target: Man(a1-6)Man
# In short: as §1
# [8] = biological target: Neu5Ac(a2-6)Gal(b1-4)GlcNAc(b1-2)Man(a1-3)[GlcNAc(b1-2)Man(a1-6)]Man(b1-4)GlcNAc(b1-4)GlcNAc
# In short: as §1
# [9] = biological target: Neu5Ac(a2-6)Gal(b1-4)GlcNAc(b1-2)Man(a1-6)[Gal(b1-4)GlcNAc(b1-2)Man(a1-3)]Man(b1-4)GlcNAc(b1-4)GlcNAc
# In short: as §1
# [10] = biological target: Neu5Ac(a2-6)Gal(b1-4)GlcNAc(b1-2)Man(a1-6)[GlcNAc(b1-2)Man(a1-3)]Man(b1-4)GlcNAc(b1-4)GlcNAc
# In short: as §1
# [11] = biological target: Neu5Ac(a2-6)Gal(b1-4)GlcNAc(b1-3)Gal(b1-4)[Fuc(a1-3)]GlcNAc(b1-3)Gal(b1-4)[Fuc(a1-3)]GlcNAc
# In short: as §1
# Neu5Ac(a2-6)GalNAc = biological target: Neu5Ac(a2-6)GalNAc
# In short: as §1
# [12] = biological target: Neu5Ac(a2-6)GlcNAc(b1-4)GlcNAc(b1-4)GlcNAc
# In short: as §1
# [13] = biological target: Neu5Ac(a2-8)Neu5Ac(a2-8)Neu5Ac(a2-3)[GalNAc(b1-4)]Gal(b1-4)Glc
# In short: as §1
# Fuc(a1-2)Gal = biological target: Fuc(a1-2)Gal
# In short: as §1
# Fuc(a1-2)Gal(b1-3)GalNAc = biological target: Fuc(a1-2)Gal(b1-3)GalNAc
# In short: as §1
# [14] = biological target: Fuc(a1-2)Gal(b1-3)GalNAc(b1-3)Gal(a1-4)Gal(b1-4)Glc
# In short: as §1
# Fuc(a1-2)Gal(b1-3)GlcNAc = biological target: Fuc(a1-2)Gal(b1-3)GlcNAc
# In short: as §1
# [15] = biological target: Fuc(a1-2)Gal(b1-3)GlcNAc(b1-3)GalNAc
# In short: as §1
# [16] = biological target: Fuc(a1-2)Gal(b1-3)GlcNAc(b1-3)[Neu5Ac(a2-6)Gal(b1-4)GlcNAc(b1-6)]Gal(b1-4)Glc
# In short: as §1
# [17] = biological target: Fuc(a1-2)[Gal(a1-3)]Gal(b1-4)[Fuc(a1-3)]GlcNAc(b1-3)GalNAc
# In short: as §1
# [18] = biological target: Fuc(a1-2)[GalNAc(a1-3)]Gal(b1-3)GlcNAc(b1-2)Man(a1-3)[Fuc(a1-2)[GalNAc(a1-3)]Gal(b1-3)GlcNAc(b1-2)Man(a1-6)]Man(b1-4)GlcNAc(b1-4)[Fuc(a1-6)]GlcNAc
# In short: as §1
# [19] = biological target: Fuc(a1-2)[GalNAc(a1-3)]Gal(b1-4)GlcNAc(b1-3)Gal(b1-4)GlcNAc
# In short: as §1
# [20] = biological target: Fuc(a1-3)[Gal(b1-4)]GlcNAc(b1-2)Man(a1-3)[Fuc(a1-3)[Gal(b1-4)]GlcNAc(b1-2)Man(a1-6)]Man(b1-4)GlcNAc(b1-4)[Fuc(a1-6)]GlcNAc
# In short: as §1
# Gal(a1-3)GalNAc = biological target: Gal(a1-3)GalNAc
# In short: as §1
# [21] = biological target: Gal(b1-3)GalNAc(a1-3)[Fuc(a1-2)]Gal(b1-4)Glc
# In short: as §1
# [22] = biological target: Gal(b1-3)GlcNAc(b1-6)Gal(b1-4)GlcNAc
# In short: as §1
# [23] = biological target: Gal(b1-3)[Fuc(a1-4)]GlcNAc(b1-3)Gal(b1-4)GlcNAc
# In short: as §1
# [24] = biological target: Gal(b1-3)[Neu5Ac(b2-6)]GalNAc
# In short: as §1
# [25] = biological target: Gal(b1-4)GlcNAc(b1-3)Gal(b1-4)Glc
# In short: as §1
# Gal6S(b1-3)GlcNAc6S = biological target: Gal6S(b1-3)GlcNAc6S
# In short: as §1
# Gal6S(b1-4)Glc = biological target: Gal6S(b1-4)Glc
# In short: as §1
# GalNAc(b1-3)Gal = biological target: GalNAc(b1-3)Gal
# In short: as §1
# [26] = biological target: GalNAc(b1-3)Gal(a1-6)Gal(b1-4)Glc
# In short: as §1
# GalNAc(b1-3)GalNAc = biological target: GalNAc(b1-3)GalNAc
# In short: as §1
# [27] = biological target: GalNAc(b1-4)GlcNAc(b1-2)Man(a1-3)[GalNAc(b1-4)GlcNAc(b1-2)Man(a1-6)]Man(b1-4)GlcNAc(b1-4)GlcNAc
# In short: as §1
# Glc(a1-6)Glc(a1-6)Glc = biological target: Glc(a1-6)Glc(a1-6)Glc
# In short: as §1
# [28] = biological target: GlcNAc(a1-4)Gal(b1-4)GlcNAc(b1-3)Gal(b1-4)GlcNAc
# In short: as §1
# [29] = biological target: GlcNAc(b1-2)Man(a1-3)[GlcNAc(b1-2)Man(a1-6)]Man(b1-4)GlcNAc(b1-4)GlcNAc
# In short: as §1
# [30] = biological target: Man(a1-2)Man(a1-3)[Man(a1-2)Man(a1-6)]Man(a1-6)[Man(a1-2)Man(a1-2)Man(a1-3)]Man
# In short: as §1
# [31] = biological target: Man(a1-3)[Man(a1-6)]Man(a1-6)[Man(a1-3)]Man(b1-4)GlcNAc(b1-4)GlcNAc
# In short: as §1
# [32] = biological target: Neu5Ac(a2-3)Gal(b1-3)GlcNAc(b1-3)Gal(b1-4)GlcNAc
# In short: as §1
# [33] = biological target: Neu5Ac(a2-3)Gal(b1-3)[Neu5Ac(a2-3)Gal(b1-4)]GlcNAc
# In short: as §1
# [34] = biological target: Neu5Ac(a2-3)Gal(b1-3)[Neu5Ac(a2-6)]GalNAc
# In short: as §1
# [35] = biological target: Neu5Ac(a2-3)Gal(b1-4)[Fuc(a1-3)]GlcNAc(b1-3)Gal
# In short: as §1
# [36] = biological target: Neu5Ac(a2-8)Neu5Ac(a2-3)Gal(b1-4)Glc
# In short: as §1
# [37] = biological target: Neu5Ac(a2-8)Neu5Ac(a2-3)[Gal(b1-3)GalNAc(b1-4)]Gal(b1-4)Glc
# In short: as §1
# Neu5Gc(a2-6)GalNAc = biological target: Neu5Gc(a2-6)GalNAc
# In short: as §1
binder,measurement,setting,value
CALR truncated at D342 (Homo sapiens) (protein) EPAVYFKEQFLDGDGWTSRWIESKHKSDFGKFVLSSGKFYGDEEKDKGLQTSQDARFYALSASFEPFSNKGQTLVVQFTVKHEQNIDCGGGYVKLFPNSLDQTDMHGDSEYNIMFGPDICGPGTKKVHVIFNYKGKNVLINKDIRCKDDEFTHLYTLIVRPDNTYEVKIDNSQVESGSLEDDWDFLPPKKIKDPDASKPEDWDERAKIDDPTDSKPEDWDKPEHIPDPDAKKPEDWDEEMDGEWEPPVIQNPEYKGEWKPRQIDNPDYKGTWIHPEIDNPEYSPDPSIYAYDNFGVLGLDLWQVKSGTIFDNFLITNDEAYAEEFGNETWGVTKAAEKQMKD,glycan array binding signal (z-score),GlcA(b1-6)Gal,1.96
same,glycan array binding signal (z-score),[1],-0.73
same,glycan array binding signal (z-score),[2],2.68
same,glycan array binding signal (z-score),[3],-0.975
same,glycan array binding signal (z-score),[4],-0.104
same,glycan array binding signal (z-score),[5],-0.176
same,glycan array binding signal (z-score),[6],3.6
same,glycan array binding signal (z-score),[7],-0.102
same,glycan array binding signal (z-score),Man(a1-6)Man,0.051
same,glycan array binding signal (z-score),[8],-0.321
same,glycan array binding signal (z-score),[9],3.22
same,glycan array binding signal (z-score),[10],-1.48
same,glycan array binding signal (z-score),[11],0.139
same,glycan array binding signal (z-score),Neu5Ac(a2-6)GalNAc,-0.893
same,glycan array binding signal (z-score),[12],0.867
same,glycan array binding signal (z-score),[13],-0.341
"Intelectin 1 (Homo sapiens), Q8WWA0 (protein) MNQLSFLLFLIATTRGWSTDEANTYFKEWTCSSSPSLPRSCKEIKDECPSAFDGLYFLRTENGVIYQTFCDMTSGGGGWTLVASVHENDMRGKCTVGDRWSSQQGSKAVYPEGDGNWANYNTFGSAEAATSDDYKNPGYYDIQAKDLGIWHVPNKSPMQHWRNSSLLRYRTDTGFLQTLGHNLFGIYQKYPVKYGEGKCWTDNGPVIPVVYDFGDAQKTASYYSPYGQREFTAGFVQFRVFNNERAANALCAGMRVTGCNTEHHCIGGGGYFPEASPQQCGDFSGFDWSGYGTHVGYSSSREITEAAVLLFYR",glycan array binding signal (z-score),Fuc(a1-2)Gal,2.53
same,glycan array binding signal (z-score),Fuc(a1-2)Gal(b1-3)GalNAc,-0.327
same,glycan array binding signal (z-score),[14],0.742
same,glycan array binding signal (z-score),Fuc(a1-2)Gal(b1-3)GlcNAc,0.069
same,glycan array binding signal (z-score),[15],0.22
same,glycan array binding signal (z-score),[16],4.21
same,glycan array binding signal (z-score),[17],-0.244
same,glycan array binding signal (z-score),[18],1.21
same,glycan array binding signal (z-score),[19],-0.387
same,glycan array binding signal (z-score),[20],0.394
same,glycan array binding signal (z-score),Gal(a1-3)GalNAc,-0.41
same,glycan array binding signal (z-score),[21],0.06
same,glycan array binding signal (z-score),[22],0.042
same,glycan array binding signal (z-score),[23],1.33
same,glycan array binding signal (z-score),[24],2.22
same,glycan array binding signal (z-score),[25],0.614
same,glycan array binding signal (z-score),Gal6S(b1-3)GlcNAc6S,1.05
same,glycan array binding signal (z-score),Gal6S(b1-4)Glc,-0.449
same,glycan array binding signal (z-score),GalNAc(b1-3)Gal,2.09
same,glycan array binding signal (z-score),[26],-0.442
same,glycan array binding signal (z-score),GalNAc(b1-3)GalNAc,-0.802
same,glycan array binding signal (z-score),[27],0.358
same,glycan array binding signal (z-score),Glc(a1-6)Glc(a1-6)Glc,0.027
same,glycan array binding signal (z-score),[28],3.85
same,glycan array binding signal (z-score),[2],3.27
same,glycan array binding signal (z-score),[29],-0.457
same,glycan array binding signal (z-score),[4],0.148
same,glycan array binding signal (z-score),[5],1.53
same,glycan array binding signal (z-score),[30],-0.313
same,glycan array binding signal (z-score),[31],-0.432
same,glycan array binding signal (z-score),[32],0.545
same,glycan array binding signal (z-score),[33],-0.157
same,glycan array binding signal (z-score),[34],-0.094
same,glycan array binding signal (z-score),[35],-0.21
same,glycan array binding signal (z-score),[36],0.12
same,glycan array binding signal (z-score),[37],0.572
same,glycan array binding signal (z-score),Neu5Gc(a2-6)GalNAc,0.523

# Reference: the supplement of paper PMC8728848
